This note sets out measurements from PubChem BioAssay AID720568 (Broad Institute, 2013).

Measured potencies and affinities stand elsewhere. Values without a mark were called inactive. No rule for the calls is given here.

This assay is described as follows: HepG2 cell cytotoxicity, dose response, cytotoxicity control, dry powder samples (AID 720568). The note with it: plate reader; series mostly up to 15 µM; activity change, negative = cytotoxicity: at the top concentration.
Turning to `Cc1ccc(C(=O)c2cc([N+](=O)[O-])ccc2N2CCOCC2)cc1C`, the “activity change, negative = cytotoxicity” value is 14%.
Take `CCN(CC)CCCNc1nc2cc(OC)c(OC)cc2c2nc(-c3ccccc3)nn12`: the “activity change, negative = cytotoxicity” value is -10.9%.
Next, `C/C(=N\NC(=O)c1c([N+](=O)[O-])c(C)nn1C)c1ccc(NC(=O)C2CCCC2)cc1`: 9.99%; `O=C(Cc1ccccc1)c1nnc(-c2ccccc2)o1`: 0.429%; `Cc1cccc(C)c1OCCNC(=O)C(=O)NCc1ccco1`: -8.36%.
Next, `O=C(N/N=C/c1ccc(Cl)cc1)c1sccc1OCc1ccc(F)cc1`: 24.2%; `CCCOC(=O)c1[nH]c2c(c1C)C(=O)CC(c1cccs1)C2` (configuration not stated): 17.7%; `CCCNS(=O)(=O)c1cccc(C(=O)OCc2cc(=O)oc3cc(OC)ccc23)c1`: 5.66%.
Next, `Cc1cc(C)cc(C(=O)N2CC(=O)Nc3ccccc32)c1`: -3.75%; `Cc1cc(C)nc(/N=C(\N)Nc2ccc(OCc3ccccc3)cc2)n1`: -8.34%.
With `CC(=O)c1cccc(NC(=O)CSc2ncc(C(=O)Nc3ccccc3)c(=O)n2C)c1`, the “activity change, negative = cytotoxicity” value was -1.46%.
Next, `Cc1cnc(NC(=O)c2cc(S(=O)(=O)N(C)C)ccc2N2CCCC2)s1`: 17.8%; `Cc1ccc(Oc2ccc(S(=O)(=O)N3CCOCC3)cc2C(N)=O)c(-n2nc3ccccc3n2)c1`: 2.8%.
On to `Cc1ccc(/C=N/NC(=O)C2COc3ccccc3O2)s1` (configuration not stated), for which the “activity change, negative = cytotoxicity” value was -1.41%.
As for `Brc1ccc(CSc2nnc(-c3ccccc3)o2)cc1`, the “activity change, negative = cytotoxicity” value was 1.44%.
On to `COc1ccc2c(COC(=O)c3cccc(S(=O)(=O)NCC(C)C)c3)cc(=O)oc2c1`, for which the “activity change, negative = cytotoxicity” value was -3.37%.
Turning to `CCn1c2ccccc2c2cc(NC(=O)c3cc(OC)c(OC)c(OC)c3)ccc21`, the “activity change, negative = cytotoxicity” value is 53.1%.
